From PubChem BioAssay AID720579 (National Center for Advancing Translational Sciences (NCATS), 2013)
Screen size: about 310,000 compounds; about 1,900 (0.61%) were called active. Roughly 8% stayed inconclusive and do not appear here. Calls come from the whole dose curve; tested in A549 cells. What follows is part of a selection rich in actives, with near analogues and random picks from the rest. Where a call stands in place of a potency, no number is given.

Assay: qHTS for Stage-Specific Inhibitors of Vaccinia Orthopoxvirus: mCherry Reporter Primary qHTS; note: nearly all actives have a fitted effect of over 35% in size
Settings: Vaccinia virus mCherry reporter infection, fluorescence; series mostly up to 36.5 µM
Potency is the fitted concentration of half-maximal effect.

Structure (SMILES) | Potency | outcome
CCCOc1ccc(F)cc1-c1cc(C(=O)NCc2ccc(F)cc2)[nH]n1 | inactive | –
Nc1ncn(C2OC(CO)C(O)C2O)c(=O)n1 (centres undefined) | 10 µM (active) | –
CC1Cc2ccccc2N1S(=O)(=O)c1c(N)n(C)c(=O)n(C)c1=O (centres undefined) | inactive | –
Cn1nccc1CNC(=O)c1ccnn1C | inactive | –
CCCC[C@@H]1CN=C(N)N1CCc1cccc(F)c1 | inactive | –
CCOC(=O)[C@]12CCCC=C1N(CCC1=CCCCC1)C(=O)[C@H](CC(=O)NCCCOC)C2 | inactive | –
Cc1ccccc1NC(=O)Cc1nc(COC(=O)C(C)(C)Oc2ccc(Cl)cc2)cs1 | inactive | –
Cc1[nH]c2ccccc2c1C(=O)c1cc([C@H](NC(=O)OC(C)(C)C)C(C)C)sc1N | inactive | –
CCOC(=O)[C@]12CCCC=C1N(Cc1ccc3c(c1)OCO3)C(=O)[C@H](CC(=O)N1CCN(C(=O)c3ccco3)CC1)C2 | inactive | –
O=C(C(=O)N1CCC(c2ccccc2)CC1)c1ccccc1 | inactive | –
C#CCSc1nnc(-c2sc3ccccc3c2Cl)o1 | 11.2 µM (active) | –
CC1=C(C(=O)N2CCOCC2)CC(CC(=O)NCC2CCCCC2)C(=O)N1Cc1ccc(F)cc1 (centres undefined) | inactive | –
NC(=S)N/N=C/c1coc2cc(Cl)ccc2c1=O | inactive | –
CCOC(=O)[C@]12CCCC=C1N(Cc1cccc3ccccc13)C(=O)[C@H](CC(=O)NCC13CC4CC(CC(C4)C1)C3)C2 | inactive | –
Cc1ccsc1C(=O)N/N=C/c1ccc([N+](=O)[O-])cc1 | inactive | –
[O-][n+]1onc2c1CCc1[nH]c(-c3ccccc3)nc1-2 | 15.8 µM (active) | –
CC1(Oc2cccc(F)c2)CCN(Cc2ccccc2OC(F)F)C1 (centres undefined) | inactive | –
COc1ccc(CC2c3cc(OC)c(OC)cc3CC[N+]2(C)CCC(=O)OCCCCCOC(=O)CC[N+]2(C)CCc3cc(OC)c(OC)cc3C2Cc2ccc(OC)c(OC)c2)cc1OC (centres undefined) | 15.8 µM (active) | –
O=C1N=C(N2CCCC2)S/C1=C\c1cccc(Br)c1 | inactive | –
CCOc1cc(/C=C2\SC(N3CCCC(C)C3)=NC2=O)ccc1O (centres undefined) | 11.2 µM (active) | –
Cc1ccc2nc(-c3ccco3)c(Cc3cccc(Cl)c3)n2c1 | inactive | –
CCc1ccc2c(c1)NC(=O)C2(C)Cc1ccc(OC(F)(F)F)cc1 (centres undefined) | inactive | –
CC(C)(C)NCC(O)COc1cccc2[nH]c(=O)[nH]c12 (centres undefined) | inactive | –
CC(=O)c1cccc(-c2cnc3c(NC=O)cc(-c4ccccc4Oc4ccccc4)cn23)c1 | inactive | –
Cc1cn(COC/C=C/c2ccccc2)c(=O)[nH]c1=O | inactive | –

Structure (SMILES) | Potency | outcome
COc1ccc2[nH]c(C(=O)N3CCN(C)CC3)c(C)c2c1 | inactive | –
C/C=C/NNC(=O)Cc1ccc(OC)cc1 | 11.2 µM (active) | –
C(=Nc1ccc(/C=C/c2ccnc3ccccc23)cc1)Nc1ccc(/C=C/c2ccnc3ccccc23)cc1 | inactive | –
SCc1nc2ccc(Cl)cc2[nH]1 | inactive | –
CCN1CCN(c2ccc(/C=C/c3ccnc4ccccc34)cc2)CC1 | inactive | –
O=C(NC(c1ccc(Cl)cc1)c1cnccn1)C1CCN(Cc2ccc(Cl)cc2)CC1 (centres undefined) | inactive | –
Cc1cccc(-n2c(C)cc(/C=N/NC(N)=S)c2C)c1 | inactive | –
O=C(NCCOc1ccccc1)c1ccccc1F | inactive | –
CCC(C(=O)NC(C)(C)C)n1c(-c2ccccc2)nc2ccccc21 (centres undefined) | inactive | –
CC(=O)c1ccc(-c2cnc3c(NC=O)cc(-c4cccc(NS(C)(=O)=O)c4)cn23)cc1 | 11.2 µM (active) | –
CCCCCCCCN1C(=O)[C@H](CC(=O)NCc2cccc3ccccc23)C[C@@]2(C(=O)OC)CCCCC=C12 | inactive | –
COc1ccc(NC(=O)c2sc(=O)n(Cc3ccc(S(=O)(=O)N(C)C)cc3)c2C)cc1 | inactive | –
CC(C)c1cc(N=O)cc(C(C)C)c1O | inactive | –
Cc1c(CCO)sc[n+]1CC(=O)c1ccc2ccccc2c1 | inactive | –
Nc1nonc1-n1nnc(C(=O)N/N=C/c2cc(Br)ccc2O)c1CSC1=NCCS1 | 7.08 µM (active) | –
Cc1cccc(NC(=O)COC(=O)c2ccccc2OCc2cccc(Br)c2)c1 | inactive | –
COc1ccc2[nH]c3c(c2c1)CCN[C@H]3C | inactive | –
Fc1ccc(/C=N/Nc2nc(-c3cccnc3)nc3ccccc23)cc1 | – | inactive [at 7.34 µM]
Cc1ccc(Nc2nc(CSc3nnc(-c4ccncc4)n3-c3ccccc3C)cs2)cc1 | 10 µM (active) | –
Cc1ccccc1S(=O)(=O)NC(=O)C1(C)CCN1C(=O)C1(c2ccccc2)CCCC1 (centres undefined) | inactive | –
COc1cccc(/C=N/Nc2ncc(C(F)(F)F)cc2Cl)c1O | 11.2 µM (active) | –
CCc1nc2c(OCc3cccc(OC)c3)cccn2c1N(C)C(=O)C(C)C | inactive | –
CCC1NC(=O)c2cccnc2-n2c1nc1ccc(C)cc1c2=O (centres undefined) | inactive | –
CSc1nc(-c2ccccc2)nc(C(Cl)Cl)n1 | 12.6 µM (active) | –
COc1cccc(/C(C)=N/Nc2ncc(Cl)cc2Cl)c1 | inactive | –

Structure (SMILES) | Potency | outcome
CC(C)(C)c1cc(C(=O)N/N=C/c2ccc([N+](=O)[O-])s2)n[nH]1 | 11.2 µM (active) | –
O=C(Nc1ccccc1Cl)O/N=C(/c1ccccc1)c1ccccn1 | inactive | –
O=C(C[C@H]1C[C@H](C(=O)N2CCOCC2)[C@@]2(CCC3CCCC3)c3[nH]c4ccc(Cl)cc4c3CCN2C1=O)NCc1ccco1 | 7.08 µM (active) | –
O=C(/C=C/c1ccc(Cl)c([N+](=O)[O-])c1)c1ccc(O)cc1 | inactive | –
Cc1nc2c(OCc3ccc(Cl)cc3)cccn2c1N(C)Cc1cccs1 | inactive | –
CCCNC(=O)C1(C)CCN(Cc2ccc(Cl)c(Cl)c2)C1 (centres undefined) | inactive | –
COc1cc(C=C(OC(C)=O)c2ccc3c(c2)OCO3)cc(OC)c1OC | inactive | –
CC(C)(C)C1CCC(=O)N2CCC[C@]2(c2ccccc2)C1 (some centres undefined) | inactive | –
O=C(NCc1cccc(C(F)(F)F)c1)c1ccc2sc(COCCO)nc2c1 | inactive | –
CN(C)c1ccc(/C=C/C(=O)c2ccc(O)cc2)cc1[N+](=O)[O-] | 15.8 µM (active) | –
Cc1ccccc1NC(=O)Cc1nc(COC(=O)CNC(=O)c2ccc(Cl)cc2Cl)cs1 | inactive | –
COc1cccc(CNc2nc(NCc3cccs3)nc3ccsc23)c1 | inactive | –
COc1ccc(-c2nnc(-c3ccc4ccccc4c3)o2)cc1 | inactive | –
COC(=O)[C@]12CCCCC=C1N(Cc1ccc3c(c1)OCO3)C(=O)[C@H](CC(=O)NCc1cccs1)C2 | inactive | –
CCCn1c(=N)n(CC(=O)c2ccc(Cl)c(Cl)c2)c2ccccc21 | inactive | –
CCc1nc2c(OCc3ccc(C(=O)OC)cc3)cccn2c1N(C)C(=O)C(C)C | inactive | –
CC1(c2cccc(Br)c2)NC(=O)N(CC(=O)NCCC2=CCCCC2)C1=O (centres undefined) | inactive | –
COc1ccc(/C=N/Nc2nc3ccccc3c(=O)[nH]2)cc1 | inactive | –
CN(C)C(=O)c1cccc(-c2cnc3c(NC=O)cc(-c4ccc(C(=O)N5CCOCC5)cc4)cn23)c1 | inactive | –
CC(C)=C(NC(=O)c1ccccc1)C(=O)N/N=C(\C)c1ccccc1O | inactive | –
CN(C(=O)c1cccc(NC(=O)Cc2cccc(NC(=O)C3CCCN(C(=O)C4CC4)C3)c2)c1)C1CCC1 (centres undefined) | inactive | –
CC1(C(=O)O)CCN1C(=O)/C=C/c1ccccc1 (centres undefined) | inactive | –
CN(C)S(=O)(=O)c1cccc(NC(=O)COC(=O)c2cc(=O)[nH]c(=O)[nH]2)c1 | inactive | –
Cc1ccc(C)c(S(=O)(=O)n2nc(C)c(S(=O)(=O)N3CCC(C)CC3)c2C)c1 | inactive | –
C=CC[C@@H](CC(=O)N[C@@H](CO)Cc1ccccc1)C(=O)N[C@H](COC(=O)[C@H](CC=C)CC(=O)OC(C)(C)C)Cc1ccccc1 | inactive | –

Structure (SMILES) | Potency | outcome
CCN1CCCC1CNC(=O)c1ccc2c(c1)NC(=O)/C(=C\c1ccccc1F)S2 (centres undefined) | inactive | –
CCOc1ccc(C(=O)NC(C(=O)NCc2ccccn2)C(C)C)cc1 (centres undefined) | inactive | –
CCOc1ccc(C(NC(=O)c2cc(OC)c(OC)c(OC)c2)c2cc(Cl)c3cccnc3c2O)cc1 (centres undefined) | 10 µM (active) | –
O=C(COc1ccccc1C(=O)Nc1ccccc1)Nc1cccc(F)c1 | inactive | –
CN(C(=O)c1cccc(NC(=O)Cc2ccc(NC(=O)C3CCN(C(=O)C4CCCCC4)CC3)cc2)c1)C1CCC1 | inactive | –
CCOC(=O)[C@]12CCC=C1N(CCC1=CCCCC1)C(=O)[C@H](CC(=O)NCc1ccc(C)o1)C2 | inactive | –
Oc1ccc(N=Nc2nccs2)c(O)c1 | 3.98 µM (active) | –
CCCCN(C(C)=O)c1ccc2c(c1)C1CC2CCN1Cc1ccccc1 (centres undefined) | inactive | –
Cc1ccc(C(=O)NC(C)C(c2cccs2)N2CCOCC2)cc1C (centres undefined) | inactive | –
COc1ccccc1Cc1c(-c2ccc(Cl)cc2)nc2c3ccccc3ccn12 | inactive | –
COc1ccc(/C=C/c2ccccn2)cc1OC | inactive | –
COc1cccc(-c2cnc3c(NC(C)=O)cc(-c4cccc(NC(C)=O)c4)cn23)c1 | inactive | –
C/C(=N\NC(=O)c1ccccc1C)c1ccc(N2CCOCC2)cc1 | inactive | –
COc1cc2nc(N3CCCN(C)CC3)nc(NC3CC3)c2cc1OC | inactive | –
CN(C)CCNC(=O)c1ccc(Cl)c2cc3ccccc3nc12 | 1.78 µM (active) | –
N#CCc1ccc(OC(=O)c2cccnc2)cc1 | inactive | –
COc1ccc(C2OC(CCc3ccccc3)Cc3[nH]c(=S)[nH]c(=O)c32)cc1 (centres undefined) | inactive | –
CN1CCc2cc3c(cc2[C@H]1[C@@H]1OC(=O)c2c1ccc1c2OCO1)OCO3 | inactive | –
CCc1oc(-c2ccc(OC)cc2)c(C(=O)OCCCCCO)c1C(C)OCCO (centres undefined) | inactive | –
COC1CC(OC2CC[C@@]3(C=O)C4CC[C@]5(C)C(C6=CC(=O)OC6)CC[C@@]5(O)C4CC[C@]3(O)C2)OC(C)C1O (some centres undefined) | 2.51 µM (active) | –
O=C(C1CC(=O)N(C2CCCC2)C1)N1CCN(c2cccc(C(F)(F)F)c2)CC1 (centres undefined) | 10 µM (active) | –
COC(=O)c1cc(-c2cccs2)nc2ccccc12 | inactive | –
CCc1nc2ccc(C(=O)NCc3ccc(OC)cc3)cn2c1N(CC)Cc1cccc(Br)c1 | inactive | –
CC(C)(C)S(=O)N1Cc2cc(C(=O)NCCCN3CCOCC3)nc(-c3cccc(-c4cc5ccccc5o4)c3)c2[C@H]1CCO (some centres undefined) | inactive | –
